Nrf2 ARE act – activators of Nrf2 (ARE) signaling; AREc32 ARE-luciferase reporter (MCF7-derived line), luminescence, 24 h; Potency, µM (doses to about 46.1 µM), inactives show at the top dose activation, hits mostly activators; 410,000 compounds, 0.31% hits; AID 624171; further: % of control where 0% means no effect; nearly all actives have a fitted effect of over 65% in size
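Quantitative high-throughput format: AREc32 reporter cells, 1000 per well, received compound by pin transfer and were incubated 24 hr at 37 deg C, 5% CO2, before Steady-Glo luminescence detection.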
Nrf2 inh – Nrf2 pathway inhibition. A549 ARE-Fluc reporter, luciferase luminescence, 18-24 h. Potency, µM (top dose mostly 46 µM), for inactives: at the top dose activity change, negative = inhibition, hits mostly inhibitors. 360,000 compounds, 2.1% hits; further: on the % scale 0 is the no-effect control and ±100 the full control effect; nearly all actives have a fitted effect of over 60% in size
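Concentration-response testing used A549 ARE_Fluc cells at 5000 cells/well. Following an 18-24 h compound incubation, viability was read by fluorescence (Ex 405/Em 525) and luciferase output by luminescence.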
A549 viability – A549 cytotoxicity, counter-screen for Nrf2 inhibitors; Potency, µM (doses to about 46 µM), inactives show at the highest dose activity change, negative = cytotoxicity, actives largely listed as inhibitors; A549 ARE-Fluc cells, CellTiter-Fluor viability, 18-24 h; 390,000 compounds, 0.16% hits; further: on the % scale 0 is the no-effect control and ±100 the full control effect
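Cytotoxicity counterscreen: CellTiter-Fluor fluorescence was measured in A549 ARE_Fluc cells after 18-24 h of compound exposure in a concentration series. The subsequent BugLite luminescent read reports ARE-luciferase activity.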
rTrxR1 inhibitor – rat TrxR1 inhibition. recombinant rTrxR1, NADPH fluorescence consumption, selenite substrate. Potency, µM (titrated, usually from 114 µM), inactives show at the top dose activity change, negative = inhibition, most hits filed as inhibitors. 390,000 compounds, 1% hits. AID 588453; further: on the % scale 0 is the no-effect control and ±100 the full control effect; nearly all actives have a fitted effect of over 65% in size
Target sequence (O89049 whole entry, looked up): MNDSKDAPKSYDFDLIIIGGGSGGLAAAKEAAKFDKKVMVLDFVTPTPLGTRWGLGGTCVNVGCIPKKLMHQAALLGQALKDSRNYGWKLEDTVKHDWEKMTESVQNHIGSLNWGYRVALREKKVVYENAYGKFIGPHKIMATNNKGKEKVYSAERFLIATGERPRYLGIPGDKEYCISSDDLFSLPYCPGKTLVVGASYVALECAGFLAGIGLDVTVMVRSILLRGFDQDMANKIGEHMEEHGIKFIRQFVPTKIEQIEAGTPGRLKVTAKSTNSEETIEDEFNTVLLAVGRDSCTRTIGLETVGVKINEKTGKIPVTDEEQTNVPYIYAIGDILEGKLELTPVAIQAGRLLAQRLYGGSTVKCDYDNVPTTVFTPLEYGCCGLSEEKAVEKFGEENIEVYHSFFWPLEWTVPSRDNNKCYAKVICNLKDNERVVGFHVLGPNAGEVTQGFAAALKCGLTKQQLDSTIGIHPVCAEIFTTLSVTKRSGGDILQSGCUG
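Rat TrxR1 (90 nM in the dispensed reagent) was pre-reduced with 400 uM NADPH for 5 min at room temperature, then incubated with compound for 15 min. After 400 uM selenite was added, NADPH fluorescence (Ex 340/Em 450 nm) was followed for 8 min.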
TrxR1 substrate – substrates of rat thioredoxin reductase 1; O89049; purified TrxR1 substrate turnover, NADPH consumption readout; Potency, µM (doses to about 114 µM), inactives show at the top dose activity change, negative = substrate turnover; 390,000 compounds, 0.01% hits; further: on the % scale 0 is the no-effect control and ±100 the full control effect; nearly all actives have a fitted effect of over 50% in size
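Rat TrxR1, dispensed at 90 nM, was prereduced with 400 uM NADPH (final) for 5 min at ~22 deg C, then incubated with compound 15 min before 400 uM selenite. A first-read NADPH fluorescence drop versus no-compound background flagged substrates.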
GALK inh – blocks human galactokinase activity; P51570; Purified GALK, Kinase-Glo residual ATP luminescence; Potency, µM (titrated, usually from 57.5 µM), for inactives: at the highest dose activity change, negative = inhibition, most hits filed as inhibitors; 270,000 compounds, 0.007% hits; AID 1868; further: on the % scale 0 is the no-effect control and ±100 the full control effect
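Galactose (100 uM) and ATP (35 uM) were turned over by 5 nM GALK for 1 h at RT. Kinase-Glo Plus then converted the remaining ATP into a luminescent signal.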
* = called active by the depositor; u = inconclusive; x = not tested or not shown; ! = not confirmed by another sample; [ ] = another dose, or the depositor's remark. The list is not random: actives were taken first. Their share in the collection is about 3%. The call rests on the fitted dose curve; in most records, active means well fitted curve in the direction sought with a large enough effect; inconclusive means small, poorly fitted or top-dose-only effect, or another doubt; inactive means no such curve, though single readings can be large; an effect the other way counts as inactive or inconclusive. Potency means the concentration at half of the fitted maximal effect.

SMILES	Nrf2 ARE act	Nrf2 inh	A549 viability	rTrxR1 inhibitor	TrxR1 substrate	GALK inh
CC(=O)c1cccc(NC(=O)C2CCN(c3nnc(-n4cccc4)s3)CC2)c1	1%	20%	0%	-5%	-3%	x
O=C(Nc1ccc(CN2CCS(=O)(=O)CC2)cc1)c1ccc(C(F)(F)F)cc1	0%	18µM*	-16%	10%[57.1 µM]	-3%[57.1 µM]	x
COc1ccc(OC)c(CCNC(=O)c2cnn(-c3ccccc3)c2C2CCN(C(=O)OC(C)(C)C)CC2)c1	-1%	u	-26%	1%	8%	x
NS(=O)(=O)c1ccc(NC2=CC(c3ccc([N+](=O)[O-])cc3)N(c3ccc(S(N)(=O)=O)cc3)C2=O)cc1 (stereo not given)	0%	-1%	-1%	50µM*	-7%	-7%
COc1ccc(NC(=S)Nc2ncccc2C)c(OC)c1	0%	u	3%	1.8µM*	6%	-1%
Cc1ccc2c(c1)/C(=C/c1ccco1)C(=O)N2	u	0%	-9%	-9%	3%	3%
COc1ccc(C(=O)Nc2ccc(Cc3ccncc3)cc2)cc1Br	4%	18µM*	u	5%	-4%	4%
Cc1ccc(N/C=C/C(=O)c2ccccc2)cc1Br	11µM*	u	-12%	26%	4%	0%
CC#C[C@]1(O)CC[C@H]2[C@@H]3CCC4=CC(=O)CCC4=C3[C@@H](c3ccc(N(C)C)cc3)C[C@@]21C	0%	23µM*	-19%	u	u	-3%
Cc1ccc(NS(=O)(=O)c2ccc3[nH]c4c(c3c2)CCCCC4)cc1	-1%	-4%	-14%	23%	6%	x
COc1cccc(-c2csc(N3CCN(C(=S)Nc4ccc(Cl)cc4)CC3)n2)c1	5%	21µM*	-25%	-11%	3%	4%
COc1cc(OC)c(NC(=O)c2c3c(nc4ccccc24)C(=O)N(C2CCCCC2)C3)cc1Cl	-1%	13µM*	-8%	9%[57.1 µM]	4%[57.1 µM]	x
Nn1c(Nc2ccccc2)nc2sc3c(c2c1=O)CCC3	4%	16µM*	-13%	3%[57.1 µM]	11%[57.1 µM]	0%
COc1cccc(C2c3c(ncn(-c4cccc(C#N)c4)c3=N)Oc3ccc4ccccc4c32)c1 (stereo not given)	x	u	-1%	x	x	x
COc1cc(C(=O)Nc2cc3c(cc2C)n(C)c(=O)c(=O)n3C)cc(OC)c1OC	-1%	-3%	2%	0%	-2%	x
S=C(NCC1CCCO1)N1CCN(c2nc(-c3ccccc3)cs2)CC1 (stereo not given)	0%	13µM*	-11%	-11%	-15%	11%
CCC1=Nc2cc(C(=O)N3CCC(C)CC3)ccc2Sc2ccc(C)cc21	4%	18µM*	u	-3%	-5%	x
CN(CCc1ccccc1)C(C(=O)Nc1ccc2c(c1)OCCO2)c1ccnc2ccccc12 (stereo not given)	0%	x	x	x	x	x
COc1ccc(Nc2oc(-c3ccc(Cl)cc3)nc2C#N)cc1	-1%	-5%	u	1%[57.1 µM]	35%[57.1 µM]	-3%
CCc1ccc(C(=O)COC(=O)CNC(=O)c2ccco2)cc1	0%	1%	-6%	8%	-2%	2%
O=[N+]([O-])c1ccc(Sc2ccccn2)nc1	25%	-12%	-1%	-1%	-5%	-1%
Cc1ccc(NC(=O)N/C=C/c2ccco2)cc1	3%	u	x	16µM*	18%	1%
CC(=O)c1ccc(NC(=O)c2noc3c2CCC3)cc1	-2%	u	u	50µM*	-10%	-1%
C=C(C)[C@@H]1C2=CC(C(=O)OC)=C(C[C@@H](C(=C)C)[C@H]3O[C@H]3C3=C[C@H]1OC3=O)O2	x	5%	-5%	11µM*	-7%	x
O=C(/C=C/Nc1cccc(O)c1)c1ccccc1	14µM*	-18%	-17%	7%	2%	4%
SMILES	Nrf2 ARE act	Nrf2 inh	A549 viability	rTrxR1 inhibitor	TrxR1 substrate	GALK inh
Cc1ccc(S(=O)(=O)N2CCc3cc(C(=O)Nc4ccc(C)c(C)c4)ccc32)cc1	3%	1%	-5%	28%	6%	x
CCC(=O)O[C@]1(C(=O)CCl)[C@@H](C)C[C@H]2[C@@H]3CCC4=CC(=O)C=C[C@]4(C)[C@@]3(F)[C@@H](O)C[C@@]21C	-1%	u	-7%	13%	2%	4%
Cc1sc2ncnc(N3CCC(C(=O)Nc4cc(C(F)(F)F)ccc4OCC(F)(F)F)CC3)c2c1C	0%	-8%	-24%	14%	-7%	x
COc1ccc(-n2c(=S)[nH]c3cc(C(=O)Nc4ccc(C)c(F)c4)ccc3c2=O)c(OC)c1	1%	23µM*	-10%	5%	6%	0%
O=C1c2ccccc2C(=O)N1c1ccccn1	x	u	2%	5%	0%	x
CC(C)(C)OC(=O)N[C@@H](Cc1ccccc1)c1nnc(SCC(=O)c2ccc(Cl)cc2)o1	0%	26µM*	-18%	4%	5%	1%
CC1=C(C#N)C(=O)NC(=O)/C1=C\c1ccc(-c2cc(C)c(C)cc2[N+](=O)[O-])o1	0%	8%	-5%	14µM*	0%[57.1 µM]	-2%
CC(C)(C)c1ccc(NS(=O)(=O)c2ccc(N)cc2)cc1	2%	u	14%	7%	-7%	-1%
CCCCc1ccc(S(=O)(=O)NC2CCS(=O)(=O)C2)cc1 (stereo not given)	2%	18µM*	-2%	6%	1%	0%
CC1C(=O)N2CCCc3cc(S(=O)(=O)NCCc4ccccc4)cc1c32 (stereo not given)	0%	16µM*	-2%	7%	0%	-3%
O=C1NC(=O)C(c2ccccc2[N+](=O)[O-])=C1Nc1ccc(O)c(Cl)c1	5%	-12%	-2%	2.7µM*!	-3%[57.1 µM]	x
CCOC(=O)C1=C(C)NC(=O)NC1c1ccc([N+](=O)[O-])o1 (stereo not given)	3%	3%	-11%	-34%	-2%	9%
CCCN(CCC)CCCNC(=O)c1nn(-c2cccc(OC)c2)c(=O)c2ccccc12	0%	u	-20%	20%	5%	2%
O=C(Nc1cccc([N+](=O)[O-])c1)Nc1cccs1	7.1µM*	1%	2%	2%	-10%	-1%
N#CCC(=O)Nc1ccc(C(=O)NNC(=S)NC2CCCCC2)cc1	0%	-3%	1%	26%[57.1 µM]	16%[57.1 µM]	x
C=C1CC(Cn2cc(Br)c(=O)[nH]c2=O)(c2ccc(-c3ccccc3)cc2)OC1=O (stereo not given)	u	u	u	7.1µM*	-1%	x
COc1ccc(NC(=S)NC(=O)c2ccc3c(c2)OCCO3)cc1	0%	18%	-8%	3.5µM*	-13%	x
O=C(O[C@@H]1Cc2c(O)cc(O)cc2O[C@@H]1c1cc(O)c(O)c(O)c1)c1cc(O)c(O)c(O)c1	x	x	x	x	x	10µM*
Cc1ccccc1C(=O)N(Cc1nc(-c2ccc(Cl)cc2)no1)C(C)C	0%	u	-5%	16%	-3%	x

Bioassay records (PubChem)
